The whole screen tested about 2,300 compounds, of which about 1,400 (61%) were called active. Inconclusive results (about 29%) are left out. Calls come from the whole dose curve; as a rule, active = well fitted inhibition curve with a large enough effect; inconclusive = small, poorly fitted or top-dose-only effect, or effect the other way; inactive = no such curve, though single readings can be large or run the other way. The set was probably picked from earlier hits. Some of the results follow.
Assay: Confirmation screen for delayed death inhibitors of the malarial parasite plastid, 96 hour incubation; note: nearly all actives have a fitted effect of over 60% in size
Settings: P. falciparum luciferase growth in erythrocytes; series mostly up to 28.7 µM
Method in brief: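 Erythrocytes infected with luciferase-expressing P. falciparum (2% hematocrit, 0.1% parasitemia final) in RPMI 1640 with 0.5% Albumax, exposed to compounds 96 h at 37 C, 5% CO2. Growth inhibition read as decreased luciferase luminescence.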
Potency is the fitted concentration of half-maximal effect.

Structure (SMILES)	Potency
O=C(c1ccc(CS(=O)c2ccccc2Cl)o1)N1CCCCCC1 (stereo not given)	5.62 µM (active)
Cc1ccc(-c2nnc(N3CCOCC3)c3ccccc23)cc1S(=O)(=O)NCC1CCCO1 (stereo not given)	2.51 µM (active)
CN(CCCN1c2ccccc2CCc2ccccc21)CC(=O)c1ccc(Cl)cc1	12.6 µM (active)
COc1cccc(CNc2cc(C)ccn2)c1O	7.94 µM (active)
CCOC(=O)c1c(C)nc(C)c(C(=O)OCC)c1-c1ccc(Br)cc1	11.2 µM (active)
Nc1nonc1-n1nnc(C(=O)N/N=C/c2ccc(Cl)cc2)c1-c1ccc2c(c1)OCO2	0.0316 µM (active)
Cc1nn(CCC(=O)NCc2ccc(N(C)C)cc2)c(=O)c2nn(-c3ccccc3)c(C)c12	8.91 µM (active)
COc1ccc(OC)c(CNC(=O)c2ccc(C)c(NC(=O)C3=C(C)OCCS3)c2)c1	10 µM (active)
CCN1C(=O)[C@@H]2Cc3c([nH]c4ccccc34)C(c3ccc(OC)cc3)N2C1=S (stereo not given in full)	11.2 µM (active)
CC(C)C(=O)N1CCN(c2ccc(NC(=O)c3ccco3)cc2Cl)CC1	6.31 µM (active)
COCCNC(=O)/C(C#N)=C/C=C/c1ccccc1[N+](=O)[O-]	10 µM (active)
COc1cccc(C(=O)NNc2c3ccccc3nc3ccccc23)c1	15.8 µM (active)
CC(Oc1ccc(Br)cc1)C(=O)N1CCN(c2ccccn2)CC1 (stereo not given)	12.6 µM (active)
CS(=O)(=O)N1CCN(c2ccc(NC(=O)c3ccc([N+](=O)[O-])o3)cc2)CC1	7.08 µM (active)
COc1ccc(C(C)(C)C)cc1NC(=O)c1[nH]c(C)c(C(C)=O)c1C	4.47 µM (active)
CCC(C(=O)NCCc1ccccc1OC)n1nc(C)c2c(C)n(-c3ccccc3)nc2c1=O (stereo not given)	10 µM (active)
N#CC(C#N)=C1C=CC=CN1/C(=C\c1ccco1)C(=O)c1ccc(Cl)cc1	15.8 µM (active)
CCCc1nnc(NC(=O)CCC(=O)N2CCN(Cc3ccc(Cl)cc3)CC2)s1	11.2 µM (active)
NC(=O)CC(NC(=O)c1ccccc1)c1ccc(N2CCN(c3ccccc3)CC2)c([N+](=O)[O-])c1 (stereo not given)	12.6 µM (active)
CCOC(=O)C1CCN(C(=O)CCc2nnc3ccc(NCc4ccco4)nn23)CC1	5.01 µM (active)
COc1ccc(N(CC(=O)NCCSCc2ccc(C)cc2)S(=O)(=O)c2ccccc2)cc1	12.6 µM (active)
Cc1ccc(S(=O)(=O)N2CCN(C(=O)c3cc(S(=O)(=O)N(C)C)ccc3N3CCCC3)CC2)c(C)c1	8.91 µM (active)
CCN1C/C(=C/c2ccc(OC)c(O)c2)C(=O)/C(=C/c2ccc(OC)c(O)c2)C1	14.1 µM (active)

Structure (SMILES)	Potency
CCN(CC(=O)Nc1c(F)cccc1F)C(=O)c1ccc(S(=O)(=O)NCc2ccco2)cc1	inactive
O=C(Nc1ccncc1)c1ccc(Cl)c(S(=O)(=O)N2CCCC2)c1	8.91 µM (active)
Cc1ccc(C2(C)NC(=O)N(CC(=O)N3CCN(S(=O)(=O)c4cccc(F)c4)CC3)C2=O)cc1 (stereo not given)	7.08 µM (active)
O=C(CCl)Nc1cn(-c2ccccc2)nc1-c1ccccc1	11.2 µM (active)
COC(=O)c1cn(C)c2ccc(S(=O)(=O)N3CCCC3)cc2c1=O	inactive
COc1ccc(CNc2ncc(-c3ccc(Cl)cc3)n2C)c(OC)c1OC	12.6 µM (active)
COc1ccc(Cn2c(O)c(C=Nc3ccc(O)cc3)c3ccccc3c2=O)cc1	7.94 µM (active)
Cc1cc(NC(=O)COC(=O)c2ccccc2S(=O)(=O)N(C)c2ccccc2)no1	7.94 µM (active)
O=C(O)CCCN1C(=O)/C(=C\C(Cl)=C\c2ccccc2)SC1=S	5.01 µM (active)
COc1ccc(S(=O)(=O)Nc2cccc(-c3ccc(N4CCCCCC4)nn3)c2)c(OC)c1	11.2 µM (active)
N#C/C(=C\c1ccccn1)c1ccccn1	11.2 µM (active)
Cc1nn(C(C)C(=O)Nc2ccccc2Cl)c(=O)c2nn(-c3ccccc3)c(C)c12 (stereo not given)	10 µM (active)
O=[N+]([O-])c1c(Nc2ccccc2O)cc(Cl)c2nonc12	3.55 µM (active)
O=C(CCNC(=O)c1ccc(Cl)cc1)NC1CCCc2ccccc21 (stereo not given)	12.6 µM (active)
Cc1ccc2c(c1)N(CCC(=O)NCc1ccco1)C(=O)CO2	inactive
CCC(=O)Nc1ccc(C(=O)Cn2ncc(Cl)c(Cl)c2=O)cc1	15.8 µM (active)
O=S(=O)(c1ccc(F)cc1)N1CCc2ccccc2C1	12.6 µM (active)
COc1ccc(-c2cc(C)no2)cc1S(=O)(=O)Nc1cccc(CN2CCCC2)c1	12.6 µM (active)
N#Cc1ccc(Oc2ccc(-c3nc4ccccc4nc3-c3ccccc3)cc2)cc1C#N	0.708 µM (active)
COc1ccc(-c2cc(-c3ccccc3)nc(SCC(=O)Nc3nccs3)c2C#N)cc1	2 µM (active)
N=C1S/C(=C\c2ccco2)C(=O)N1c1nccs1	12.6 µM (active)
O=C(NC(=S)Nc1nc(-c2ccccc2)cs1)c1cccnc1	12.6 µM (active)
